This passage reports growth results from PubChem BioAssay (NCI).

The panel holds about 83,000 compounds, 20% with a hit somewhere; the sample as a whole holds those more often.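 Treatment: one concentration, 48 hours, 96-well format. Scoring: percent growth, with anything below 10 considered active.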 Unmarked numbers belong to inactive results. The source made the active and inactive calls.

Holding throughout (experiment): NCI-60 one-dose screen, 48 h (100 = growth as untreated, 0 = no growth, -100 = all killed)
Holding throughout (conditions): 10 µM unless noted

In experiment [1] the test system is SK-MEL-2 melanoma.
Experiment [2] deals with EKVX NSCLC.
Experiment [3] deals with SN12C renal.
Experiment [4] relates to UO-31 renal.
The test system of experiment [5] is TK-10 renal.
Experiment [6] relates to ACHN renal.
The test system of experiment [7] is CAKI-1 renal.
Experiment [8] relates to A498 renal.
Experiment [9] has as its system CCRF-CEM leukemia.
The subject of experiment [10] is MOLT-4 leukemia.

As for `COc1ccc2c(c1)c(-c1cc(N)n3nc(-c4cn(C)c5ccc(OC)cc45)cc3n1)cn2C`, the growth in experiment [1] was 133%; in [2], 107%; in [3], 92.4%; in experiment [4] it was 93.3%; in [5] it was 121%; in experiment [6] it was 103%. The growth was 96.7% in experiment [7], 88.8% in experiment [8], -8.54% (active) in [9] and 56.1% in experiment [10].

On to `CNC(=O)c1cc(-c2ccc(NC(=S)Nc3cc(C(F)(F)F)cc(C(F)(F)F)c3)cc2)nc2cccnc12`, for which the growth is 99.3% in [1]; 70% in experiment [2]; 86.7% in [3]; 59.7% in experiment [4]; 68.9% in [5]; 101% in experiment [6]. Further, the growth in experiment [7] was 71.4%; in experiment [8], 47.2%; in [9], 94.5%; in experiment [10], 88%.

In the case of `CC[C@]12C=CCN3CC[C@@]4(c5cc(NC(=O)COc6cc(O)c7c(=O)cc(-c8ccccc8)oc7c6)c(OC)cc5N(C)[C@H]4[C@@](O)(C(=O)OC)[C@@H]1OC(C)=O)[C@@H]32`, the growth in [1] is -82.9% (active); in [2], -42.2% (active); in [3], -75.4% (active); in [4] it was -84.9% (active); in experiment [5], -45.5% (active); in [6] it was -78.1% (active). The growth in experiment [7] was -78.3% (active); in experiment [8] it was -89.6% (active); in experiment [9], -20.2% (active); in experiment [10] it was -23% (active).

Regarding `O=c1[nH]c(Sc2sc3ccc(Cl)cc3c2CBr)nc(=S)[nH]1`, the growth was 7.23% (active) in experiment [1]; 40.2% in experiment [2]; 41.8% in [3]; 19.9% in experiment [4]; 46.2% in experiment [5]; 26.7% in [6]. Besides, the growth in [7] is 13.7%; in experiment [8], 5.73% (active); in [9], 18%; in [10], 17.5%.

For the compound `N#Cc1cccc(CN2CCc3ncn(Cc4ccc(Cl)cc4)c(=O)c3C2)c1`, the growth is 28.6% in experiment [1]; 23.7% in [2]; 15.9% in [3]; 26% in experiment [4]; 38.1% in experiment [5]; 29.8% in experiment [6]. In addition, the growth in [7] was 10.7%; in [8], 4.83% (active); in experiment [9], 35.9%; in experiment [10], 43.3%.

In the case of `NC(=O)c1c(NC(=O)c2ccccc2C(F)(F)F)sc2c1CCC(=O)C2`, the growth in experiment [1] was 45.5%; in experiment [2], 24.3%; in [3], 40.3%; in experiment [4], -7.49% (active); in experiment [5], 28.1%; in experiment [6] it was 8.24% (active). Further, the growth in experiment [7] was -2.3% (active); in [8], 85.9%; in experiment [9] it was 16.3%; in [10], 19.9%.

Consider `NS(=O)(=O)c1ccc(-n2cc(CN3CCNCC3)nn2)cc1`, for which the growth in [1] is 110%; in experiment [2] it was 104%; in experiment [3], 110%; in [4], 92.9%; in experiment [5], 100%; in experiment [6], 109%. In addition, the growth is 95.9% in [7], 107% in [8], 109% in experiment [9] and 103% in experiment [10].

Turning to `C=C(C=O)[C@@H]1CC[C@]2(C)[C@H](CC=C3[C@H]4[C@@H](C)[C@H](C)CC[C@]4(C(=O)OC)CC[C@]32C)[C@@]1(C)CCC#N`, the growth in [1] was -27.6% (active); in experiment [2] it was 15.2%; in [3], 12.9%; in experiment [4], -83.5% (active); in experiment [5], 35.7%; in [6], -71.9% (active). In addition, the growth in experiment [7] is 3.89% (active); in experiment [8], 81.1%; in [9], 10.7%; in [10], 1.4% (active).

As for `O=C(CSc1nc2ccccc2c(=O)n1-c1ccccc1)Nc1cccc(C(=O)/C=C/c2ccccc2Cl)c1`, the growth was 105% in experiment [1]; 99.4% in [2]; 102% in experiment [3]; 90.7% in [4]; 138% in experiment [5]; 103% in experiment [6]. Also, the growth in experiment [7] is 95.9%; in experiment [8], 116%; in experiment [9], 113%; in experiment [10], 106%.

Take `C=CCn1c(SCC(=O)Nc2ccc(C(=O)/C=C/c3ccc(C)cc3)cc2)nnc1-c1c[nH]c2ccccc12`: the growth in experiment [1] is 97.3%; in experiment [2], 61.9%; in [3], 83.6%; in experiment [4] it was 54.2%; in experiment [5] it was 114%; in experiment [6], 83.4%. Also, the growth in [7] is 85.4%; in [8], 95.1%; in experiment [10] it was 60.7%.

As for `Cc1cc(C(NC(=O)CCCCCNc2cccc3c2C(=O)N(C2CCC(=O)NC2=O)C3=O)c2ccc3c(c2)OC(F)(F)O3)c(O)c2ncccc12` (centres undefined), the growth in experiment [1] was 62.6%; in experiment [2], 71.3%; in experiment [3] it was 49.9%; in experiment [4] it was 77.2%; in experiment [5], 93.8%; in experiment [6], 63.5%. The growth in experiment [7] is 50%; in [8], 95.1%; in [9], 38.6%; in [10] it was 42.5%.

`CCCC(=O)NC(c1cccnc1)c1cc(C(C)(C)C)c2cccnc2c1O` (centres undefined): the growth in experiment [1] was 30.5%; in experiment [2] it was 21.7%; in [3], 29.5%; in experiment [4], 13.6%; in experiment [5], 42.3%; in experiment [6] it was 12.1%. Further, the growth is 16.2% in experiment [7], 13.6% in [8], 9.16% (active) in [9] and 14.2% in [10].

Consider `CCn1c(SCC(=O)Nc2cccc(C(=O)/C=C/c3ccc(Br)cc3)c2)nc2ccccc2c1=O`, for which the growth in [1] is 106%; in experiment [2], 96.5%; in [3] it was 92.7%; in experiment [4], 71.9%; in experiment [5] it was 104%; in experiment [6], 102%. Moreover, the growth is 90.7% in experiment [7], 87.3% in experiment [8], 75% in experiment [9] and 98.3% in experiment [10].
